HP1b chromo inh – HTS for Inhibitors of HP1-beta Chromodomain Interactions with Methylated Histone Tails. AlphaScreen HP1-beta / biotin-H3K9me3 peptide binding. Potency, µM (titrated, usually from 114 µM), inactives show top-dose activity change, negative = inhibition, actives largely listed as inhibitors. actives 0.56% (n = 390,000). AID 540317, 2011; note: potency is the fitted concentration of half-maximal effect; nearly all actives have a fitted effect of over 70% in size
Target sequence (P83916 whole entry, looked up): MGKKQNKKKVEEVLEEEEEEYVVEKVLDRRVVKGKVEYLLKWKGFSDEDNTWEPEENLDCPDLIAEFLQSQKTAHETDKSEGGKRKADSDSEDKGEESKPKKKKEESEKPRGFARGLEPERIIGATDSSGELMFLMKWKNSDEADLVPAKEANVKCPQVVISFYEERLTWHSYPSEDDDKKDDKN
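HP1-beta protein (50 nM final) preincubated 30 min at room temperature with biotinylated H3(1-18)K9me3 peptide (50 nM) in PBS pH 7.4, 0.01% Tween-20, then compound added for 30 min. AlphaScreen streptavidin donor/nickel chelate acceptor beads (10 ug/mL final), 30 min dark, luminescence read.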
PI5P4Ka inh – qHTS for Inhibitors of phosphatidylinositol 5-phosphate 4-kinase (PI5P4K) | Phosphatidylinositol 5-phosphate 4-kinase type-2 alpha (Homo sapiens), P48426 | PI5P4Kalpha enzyme, ADP-Glo luminescence, 60 min; stronger effect = lower value | max response, % | actives 1.2% (n = 330,000) | AID 652105, 2013; active = max response of -50% or lower; inconclusive = between -30% and -50%; inactive = -30% or higher; note: value at the top dose of about 77 µM; % is set by controls: 0 for no effect and ±100 for the full control effect
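Quantitative HTS of the MLSMR library against PI5P4Kalpha with substrate. ATP added last at 5 microM final; room temperature, 60 minutes. Remaining ATP depleted, ADP converted and read as luminescence.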
JMJD2A Tudor inh – qHTS Assay for Inhibitors of JMJD2A-Tudor Domain. AlphaScreen JMJD2A-Tudor / H3K4me3 peptide binding. Potency, µM (doses to about 114 µM), for the others: top-dose activity change, negative = inhibition, usual class: inhibitors. actives 4.4% (n = 390,000). Lysine-specific demethylase 4A (Homo sapiens), O75164; note: potency is the fitted concentration of half-maximal effect; % is set by controls: 0 for no effect and ±100 for the full control effect; nearly all actives have a fitted effect of over 50% in size
G9a block – qHTS Assay for Inhibitors of Histone Lysine Methyltransferase G9a; Potency, µM (titrated, usually from 102 µM), for inactives: at the top dose activity, negative = inhibition, most hits filed as inhibitors; Histone-lysine N-methyltransferase EHMT2 (Homo sapiens), Q96KQ7; AID 504332, 2011; actives 8.8% (n = 350,000); G9a H3K9 monomethylation, AlphaScreen, 2 h; note: potency is the fitted concentration of half-maximal effect; % is set by controls: 0 for no effect and ±100 for the full control effect; nearly all actives have a fitted effect of over 75% in size
Target sequence (Q96KQ7 913-1193 limits assumed): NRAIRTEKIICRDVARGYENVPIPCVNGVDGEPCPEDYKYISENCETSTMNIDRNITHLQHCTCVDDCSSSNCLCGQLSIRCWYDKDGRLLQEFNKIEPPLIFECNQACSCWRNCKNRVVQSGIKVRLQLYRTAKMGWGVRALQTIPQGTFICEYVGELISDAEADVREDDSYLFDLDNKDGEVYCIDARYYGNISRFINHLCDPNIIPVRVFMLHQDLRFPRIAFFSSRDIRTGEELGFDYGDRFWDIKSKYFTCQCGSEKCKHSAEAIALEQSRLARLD
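Step 1: enzyme (final 20 nM) with compound, 15 min RT. Step 2: substrate peptide 500 nM and SAM 20 uM, 2 h RT. Step 3: anti-H3K9me1 antibody and AlphaScreen beads, 10 min, then plate read.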
BAZ2B inh – qHTS Assay for Inhibitors of BAZ2B; AlphaScreen BAZ2B-H3K14Ac peptide displacement; Potency, µM (titrated, usually from 114 µM), inactives show top-dose activity change, negative = inhibition, hits mostly inhibitors; actives 4.4% (n = 360,000); AID 504333, 2011; note: potency is the fitted concentration of half-maximal effect; % is set by controls: 0 for no effect and ±100 for the full control effect; nearly all actives have a fitted effect of over 60% in size
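Compounds, titrated to a top concentration of 110 uM, were incubated 30 min at room temperature with preformed BAZ2B/acetyl-K14 H3 peptide complex (50 nM each). Proximity signal was measured by AlphaScreen after 20 min with beads.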
PLK1 PBD inh – qHTS for Inhibitors of PLK1-PDB (polo-like kinase 1 - polo-box domain): Primary Screen | Serine/threonine-protein kinase PLK1 (Homo sapiens), P53350 | Plk1 PBD binding of FITC phosphopeptide, fluorescence polarization | Potency, µM, for the others: max response, negative = inhibition, most hits filed as inhibitors | actives 2.8% (n = 360,000); note: potency is the fitted concentration of half-maximal effect; series mostly up to about 57 µM; % is set by controls: 0 for no effect and ±100 for the full control effect; nearly all actives have a fitted effect of over 65% in size
Starred values were filed as active, the others as inactive; ? = inconclusive; . = no result given; [ ] = another dose, or the depositor's remark. Only some compounds are listed: those with a hit (about 12% of all), similar ones and a draw of the others. Unless noted, calls come from the whole dose curve; as a rule, active = well fitted curve in the direction sought with a large enough effect; inconclusive = small, poorly fitted or top-dose-only effect, or another doubt; inactive = no such curve, though single readings can be large; an effect the other way counts as inactive or inconclusive.

SMILES | HP1b chromo inh | PI5P4Ka inh | JMJD2A Tudor inh | G9a block | BAZ2B inh | PLK1 PBD inh
CC1(C(=O)NS(=O)(=O)c2ccc3c(c2)CCO3)CCN1C(=O)Cc1ccc(-c2ccccc2)cc1 (stereo not drawn) | . | -4 | . | . | . | 0%
CC(C)C(C(=O)O)N1C(=O)/C(=C/C=C/c2ccco2)SC1=S (stereo not drawn) | ? | -94* | 3.5µM* | 3.5µM* | 4.5µM* | 3µM*
O=C1CCC2(CC1)NC(=O)N(c1ccccc1)N2 | 37% | 8 | -6%[11.4 µM] | 7.1µM* | -11% | -13%
CCn1c(CSc2nnc(-c3cccnc3)n2-c2ccccc2C)nc2cc(C(=O)O)ccc21 | . | . | . | 13µM* | ? | .
Cc1ccc2c(c1)C(c1ccccc1)N(C(=O)c1ccc(Br)o1)CC(=O)N2 (stereo not drawn) | -1% | -5 | ? | 40µM* | ? | -13%
CCc1ccccc1NC(=O)c1ccc([N+](=O)[O-])s1 | 15% | -5 | -14%[57.1 µM] | -33% | -29% | -15%
O=C(Nc1ccc(N2CCOCC2)cc1Cl)C1CCN(C(=O)OCc2ccccc2)CC1 | 17% | 7 | ? | -7% | -32% | -2%
CCn1c(SCc2cccc(OC)c2)nc2ccccc2c1=O | 169% | 13 | 116% | 180% | 89% | -7%
COc1ccc(NCc2cc3ccc(OC)cc3n(CC(=O)Nc3cccc(OC)c3)c2=O)cc1 | 21% | . | -10% | -33%[59 µM] | -21% | .
CCCc1cc(C(N)=O)c(NC(=O)c2ccoc2C)s1 | ? | . | ? | ? | -36% | 30µM*
CC1Sc2ccc(S(=O)(=O)CCC(=O)N3CCN(c4cccc(Cl)c4)CC3)cc2NC1=O (stereo not drawn) | 48% | 4 | ? | . | ? | -20%
c1ccc(-c2ccccc2OCCOCCN2CCNCC2)cc1 | -7% | -1 | -2% | . | 22µM* | -13%
COC(=O)Nc1sc2c(c1C(N)=O)CCCCCC2 | -58% | ? | ? | 3.5µM* | -3% | 13µM*
Cc1[nH]ncc1N=Cc1ccc([N+](=O)[O-])cc1 | -14% | -23 | -33% | -7% | -8% | 21µM*
Nc1ccccc1Nc1ccncc1[N+](=O)[O-] | 14% | 2 | -8% | . | -36% | -7%
Cc1ccc(N(Cc2cccs2)C(=O)c2ccccc2)cc1 | 106% | . | 64% | 8%[59 µM] | 24% | .
CCOc1ccccc1/C=N/n1c(C2CCCCC2)n[nH]c1=S | -7% | -2 | ? | 14µM* | -30% | ?
COC(=O)C(NC(=O)CCC(=O)N[C@@H](C(=O)OC)c1ccccc1)c1ccccc1 (stereo partly drawn) | 17% | 2 | -14% | -42% | ? | -11%
Cc1ccc(N(CC(=O)NCCc2ccccc2C)S(=O)(=O)N(C)C)cc1 | 45% | . | -8% | -38%[59 µM] | -4% | .
CCc1ccc(CNC(=O)c2nn(-c3ccc(OC)c(Cl)c3)c(=O)c3c2c2ccccc2n3C)cc1 | 44% | . | -9% | 3%[59 µM] | . | .
O=[N+]([O-])c1ccc(Cl)c(S(=O)(=O)Nc2ccc(S(=O)(=O)N3CCOCC3)cc2)c1 | 28% | -6 | -2% | 45µM* | -2% | -7%
COc1cc(/C=C2\C(=N)N3N=C(C)SC3=NC2=O)cc(Cl)c1OCCOc1ccc(NC(C)=O)cc1 | 14% | -26 | -6% | -2% | 79µM* | -29%
COc1cccc(CNC(=O)[C@H](CCSC)NC(=O)N2CCn3c2nc2ccccc23)c1 | 24% | 1 | -22% | 50µM* | ? | -17%
O=[N+]([O-])c1ccc(CSc2ccc(S(=O)(=O)N3CCOCC3)cn2)cc1 | 7% | 1 | -23% | 20µM* | -27% | -14%
CN1CCN(C(c2ccc(Cl)cc2)c2cc(Cl)c3cccnc3c2O)CC1 (stereo not drawn) | ? | -62* | 40µM* | 2.5µM* | 32µM* | 2.4µM*
SMILES | HP1b chromo inh | PI5P4Ka inh | JMJD2A Tudor inh | G9a block | BAZ2B inh | PLK1 PBD inh
Cc1ccc(S(=O)(=O)CCC(=O)c2ccc(F)cc2)cc1 | 49% | 3 | -3% | 126% | 8% | 11µM*
COc1cccc(C(=O)NCCS(=O)(=O)N(C)Cc2ccccc2)c1 | 19% | 3 | -14% | 45µM* | 2% | -6%
O=C1NC(=S)S/C1=C/c1ccc(OC(=O)c2ccco2)cc1 | -7% | -62* | ? | -3% | 79µM* | ?
COc1ccc(S(=O)(=O)N(C(C)=O)c2ccc(OC(C)=O)c3ccccc23)cc1[N+](=O)[O-] | 41% | -1 | -25% | 79µM* | 4% | ?
O=C(NC1(O)C(=O)c2ccccc2C1=O)c1ccccc1 | 44% | -3 | -5% | 45µM* | -3% | -12%
CC(C)(C)c1ccc(C(O)c2ncc(-c3ccccc3F)[nH]2)cc1 (stereo not drawn) | . | 3 | . | . | . | -7%
COc1cccc(CNc2ncnc3cc(Cl)ccc23)c1 | 34% | -1 | -3% | -1%[59 µM] | -11% | -11%
CCCCn1c(N)c(N(CCOC)C(=O)CN(C)CC(=O)Nc2ccc(Cl)c(Cl)c2)c(=O)[nH]c1=O | 2% | 7 | -13% | . | . | -5%
Cc1c(C)n(CCCN(C)C)c2ncnc(NCc3ccccc3)c12 | -8% | 2 | ? | 79µM* | -21% | -15%
CN1c2ccccc2C(C)(C)C12C=Nc1c(ccc3ccccc13)O2 (stereo not drawn) | 0% | 11 | ? | . | 50µM* | -5%
CCN1CCN(C(=S)Nc2cccc([N+](=O)[O-])c2)CC1 | 5% | 0 | -16% | 71µM* | -7% | -7%
Cc1cc(C)c(C)c(S(=O)(=O)NCCN2CCOCC2)c1C | 18% | -4 | -12% | 9% | 3% | -18%
CS(=O)(=O)N1CCC(n2c(C(F)(F)F)nc3cccnc32)CC1 | 40% | . | 2% | 2%[59 µM] | 4% | .
N#Cc1c(SCc2c(Cl)cccc2Cl)nc(N)[nH]c1=S | 20% | -65* | -24% | 41%[12.7 µM] | ? | 30µM*
CC(NC(=O)c1ccccc1Cl)C1COc2ccccc2O1 (stereo not drawn) | 24% | -1 | 7% | -5%[59 µM] | 1% | -2%
CCOC(=O)Cn1c(CN2CCc3ccccc3C2)nc2c1c(=O)n(C)c(=O)n2C | 59% | 7 | -27% | 40µM* | 4% | -7%
C=CCn1c(-c2sccc2C)n[nH]c1=S | 23% | -13 | 7.1µM* | 7.9µM* | -4% | -13%
CNC(=S)N/N=C/c1cc(Br)cc(Br)c1O | ? | ? | 32µM* | -7% | 3.2µM* | -23%

Screening results as filed in PubChem BioAssay.
